This note sets out measurements from ChEMBL document CHEMBL1961873, “Compounds: GSK PKIS; Assays: Nanosyn kinase panel” (2012).

Chain of Epidermal growth factor receptor (Homo sapiens) (P00533 whole entry): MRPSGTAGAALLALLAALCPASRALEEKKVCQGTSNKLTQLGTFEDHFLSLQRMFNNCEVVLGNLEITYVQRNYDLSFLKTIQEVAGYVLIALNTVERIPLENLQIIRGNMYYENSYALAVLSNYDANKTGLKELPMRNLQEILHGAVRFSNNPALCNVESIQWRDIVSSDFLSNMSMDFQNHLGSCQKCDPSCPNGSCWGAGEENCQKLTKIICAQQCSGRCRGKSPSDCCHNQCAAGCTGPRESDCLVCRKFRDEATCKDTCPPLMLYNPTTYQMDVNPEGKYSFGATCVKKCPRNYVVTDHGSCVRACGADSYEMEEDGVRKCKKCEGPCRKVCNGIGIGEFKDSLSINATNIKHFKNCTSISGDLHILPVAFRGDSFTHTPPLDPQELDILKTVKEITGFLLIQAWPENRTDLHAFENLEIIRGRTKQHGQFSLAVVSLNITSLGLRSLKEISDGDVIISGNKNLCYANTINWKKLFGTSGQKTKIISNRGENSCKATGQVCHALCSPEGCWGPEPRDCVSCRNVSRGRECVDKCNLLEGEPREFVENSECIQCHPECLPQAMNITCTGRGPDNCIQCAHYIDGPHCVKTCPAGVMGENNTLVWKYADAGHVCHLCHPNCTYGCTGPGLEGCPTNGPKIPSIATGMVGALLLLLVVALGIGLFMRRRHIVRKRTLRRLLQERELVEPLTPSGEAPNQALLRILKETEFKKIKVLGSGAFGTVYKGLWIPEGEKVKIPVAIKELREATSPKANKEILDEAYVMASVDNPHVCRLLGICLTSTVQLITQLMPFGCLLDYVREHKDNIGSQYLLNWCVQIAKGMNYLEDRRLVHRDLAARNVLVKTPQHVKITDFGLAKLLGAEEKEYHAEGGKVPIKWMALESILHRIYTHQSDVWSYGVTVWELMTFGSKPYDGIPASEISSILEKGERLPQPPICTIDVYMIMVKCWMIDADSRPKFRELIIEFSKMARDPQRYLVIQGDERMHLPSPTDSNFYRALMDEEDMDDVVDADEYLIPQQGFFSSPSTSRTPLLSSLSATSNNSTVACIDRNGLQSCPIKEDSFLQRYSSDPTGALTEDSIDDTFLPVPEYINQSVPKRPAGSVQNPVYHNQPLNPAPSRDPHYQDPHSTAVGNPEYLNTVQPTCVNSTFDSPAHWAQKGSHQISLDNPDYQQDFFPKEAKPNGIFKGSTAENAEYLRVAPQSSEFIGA

In one test the target is T1, Discoidin domain-containing receptor 2 (Homo sapiens) (UniProt Q16832).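 Note: reported figure is the mean inhibition of DDR2.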
T1 sequence (whole entry): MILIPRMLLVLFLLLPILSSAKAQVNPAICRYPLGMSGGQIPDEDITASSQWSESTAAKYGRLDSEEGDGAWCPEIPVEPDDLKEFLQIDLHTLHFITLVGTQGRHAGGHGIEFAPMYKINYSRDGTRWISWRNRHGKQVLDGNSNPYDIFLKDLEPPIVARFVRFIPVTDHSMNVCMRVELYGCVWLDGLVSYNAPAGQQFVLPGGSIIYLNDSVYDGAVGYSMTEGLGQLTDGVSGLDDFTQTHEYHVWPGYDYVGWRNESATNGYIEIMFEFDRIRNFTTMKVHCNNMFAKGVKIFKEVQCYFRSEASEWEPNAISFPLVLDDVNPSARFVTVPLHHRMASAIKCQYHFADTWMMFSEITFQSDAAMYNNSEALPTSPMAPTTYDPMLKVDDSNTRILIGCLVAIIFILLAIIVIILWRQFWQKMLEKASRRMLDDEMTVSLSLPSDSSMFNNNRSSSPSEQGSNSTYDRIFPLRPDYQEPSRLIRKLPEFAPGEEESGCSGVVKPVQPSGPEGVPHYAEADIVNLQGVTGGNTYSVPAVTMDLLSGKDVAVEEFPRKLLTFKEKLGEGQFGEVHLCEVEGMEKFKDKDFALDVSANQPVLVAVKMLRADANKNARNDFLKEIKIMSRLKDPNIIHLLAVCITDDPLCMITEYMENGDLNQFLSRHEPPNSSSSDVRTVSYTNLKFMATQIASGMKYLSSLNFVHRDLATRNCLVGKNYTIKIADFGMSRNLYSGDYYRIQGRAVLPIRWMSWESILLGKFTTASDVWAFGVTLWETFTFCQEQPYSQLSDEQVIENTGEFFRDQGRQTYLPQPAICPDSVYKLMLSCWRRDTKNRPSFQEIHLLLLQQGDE
The settings on record: at 1 µM.
On to `CCn1cc(-c2ccnc3[nH]ccc23)c(-c2cccc(NC(=O)Nc3ccc(OCc4ccccc4)cc3)c2)n1`, for which the inhibition is 21%.
In the case of `NS(=O)(=O)c1ccc(Nc2ncc(-c3ccccc3)o2)cc1`, the inhibition is 4.71%.
For the compound `CCCN(CCS(C)(=O)=O)Cc1ccc(-c2ccc3ncnc(Nc4ccc(OCc5cccc(F)c5)c(Cl)c4)c3c2)o1`, the inhibition stood at 1.68%.
Consider `CCN(CC)S(=O)(=O)c1ccc(OC)c(Nc2ncc(-c3ccccc3)o2)c1`, for which the inhibition came out at 17.5%.
Same read-out and setting: then `CS(=O)(=O)CCNCc1coc(-c2ccc3ncnc(Nc4ccc(OCc5ccccc5)cc4)c3c2)c1`, with 1.8%; and `N#Cc1c(NC(=O)CN2CCOCC2)sc2c1CCCC2`, with 2.97%; and `COc1cccc(-n2ncc3c(N/N=C/c4ccc(F)cc4)ncnc32)c1`, with 4.36%.
For `O=C(O[C@H]1CN[C@H](C#Cc2cc3ncnc(Nc4ccc(Cc5ccccc5)cc4)c3s2)C1)N1CCOCC1`, the inhibition was -1.26%.
As for `COc1cc2c(cc1Nc1nc(Nc3ccsc3C(N)=O)c3cc[nH]c3n1)N(C(=O)CN(C)C)CCC2(C)C`, the inhibition was 1.72%.
On the same count and under the same terms, then `CCc1nn2ncccc2c1-c1ccnc(NC2CC2)n1`, with 1.6%; and `Cc1ccc(O)cc1Nc1ccnc2cc(-c3ccccn3)ccc12`, with 74%.

The next test concerns the target Epidermal growth factor receptor (Homo sapiens) (UniProt P00533). To be noted: at 0.1 µM.
For the compound `CNC(=O)c1cccc(C#Cc2cncnc2Nc2ccc(OCc3cccc(F)c3)c(Cl)c2)c1`, the inhibition turned out to be 62.1%.
`Fc1ccc(-c2cc(-c3c[nH]nc3-c3ccccn3)ccn2)cc1`: the inhibition was 0.04%.
As to `CN1CCC(n2cnc(-c3ccc(F)cc3)c2-c2ccnc(Nc3ccccc3)n2)CC1`, the inhibition was determined as 9.04%.
Turning to `CCn1c(-c2nonc2N)nc2c(C#CC(C)(C)O)ncc(OC3CCNCC3)c21`, the inhibition was 1.89%.
On the same count and under the same terms, then `COc1cccc(-c2c[nH]c3c(N/N=C/c4ccncc4)ncnc23)c1`, with 7.02%; and `Cc1ccc2c(-c3ccnc(Nc4ccccc4)n3)c(-c3ccc(F)cc3)nn2n1`, with 47.1%; and `COC(=O)Nc1nc2ccc(Oc3ccc(NC(=O)Nc4cccc(Cl)c4)cc3)cc2[nH]1`, with 3.42%.
As for `COc1ccc(-c2cc(-c3c[nH]nc3-c3ccccn3)ccn2)cc1`, the inhibition worked out at 1.65%.
Take `COc1cc(/C=N/Nc2ncnc3[nH]ncc23)ccc1O`: the inhibition came to 2.77%.
On to `[O-][S+]1CCN(Cc2ccc(-c3ccc4ncnc(Nc5ccc(OCc6cccc(F)c6)c(Cl)c5)c4c3)o2)CC1`, for which the inhibition amounted to 81.3%.
For the compound `CCNC(=O)O[C@H]1CN[C@H](C#Cc2cc3ncnc(Nc4ccc(OCc5cccc(F)c5)c(Cl)c4)c3s2)C1`, the inhibition is 86.6%.
On to `CC1=C(C(=O)Nc2cc(Cl)c3[nH]ncc3c2)C(c2ccc(C(F)(F)F)cc2)CC(=O)N1` (stereo not drawn), for which the inhibition was -1.31%.
As to `c1ccc(-c2nc3n(c2-c2ccc4c(c2)OCO4)CCC3)nc1`, the inhibition came out at 1.53%.
Same read-out and setting: with `CCOc1ccc2c(-c3ccnc(Nc4cccc(C(F)(F)F)c4)n3)cnn2n1` the figure was 0.09%; with `CCN1CCC(CC(=O)Nc2n[nH]c3nnc(-c4cccc(F)c4F)cc23)CC1`, -0.65%; with `COc1ccc2[nH]c3c4[nH]c5ccc(OC)cc5c4c4c(c3c2c1)C(=O)NC4=O`, 2.87%.
Consider `COc1ccc(-c2oc3ncnc(N)c3c2-c2ccc(NC(=O)Nc3cc(C(F)(F)F)ccc3F)cc2)cc1`, for which the inhibition came out at 2.43%.
`Fc1cccc(COc2ccc(Nc3ncnc4sc(-c5ccco5)cc34)cc2Cl)c1`: the inhibition came out at 71.9%.
Still for that read-out and setting: with `COc1cc(N2CCN(C(C)C)CC2)ccc1Nc1nc(Nc2ccc(F)cc2C(N)=O)c2cc[nH]c2n1` the figure was 5.2%.
Turning to `CN(C)CCOc1ccc(-c2nc(-c3ccncc3)c(-c3ccc4c(c3)CC/C4=N\O)[nH]2)cc1`, the inhibition amounted to 2.89%.
As to `NC(=O)c1sc(-n2cnc3ccc(C(F)(F)F)cc32)cc1OCc1ccccc1Br`, the inhibition stood at 0%.
On to `Nc1nc(-c2cccc(Cl)c2)c(-c2ccc3ncccc3n2)s1`, for which the inhibition was determined as 0.13%.
Take `CCCN1CCC(c2ccc(Nc3nc(Nc4cc(F)ccc4C(N)=O)c4cc[nH]c4n3)c(OC)c2)CC1`: the inhibition was 8.69%.
As to `CCn1cc(-c2ccnc3[nH]ccc23)c(-c2cccc(NC(=O)Nc3ccc(OCc4ccccc4)cc3)c2)n1`, the inhibition was -1.36%.
On to `NS(=O)(=O)c1ccc(Nc2ncc(-c3ccccc3)o2)cc1`, for which the inhibition was determined as 1.02%.
With `CCCN(CCS(C)(=O)=O)Cc1ccc(-c2ccc3ncnc(Nc4ccc(OCc5cccc(F)c5)c(Cl)c4)c3c2)o1`, the inhibition was determined as 77.6%.
Consider `CCN(CC)S(=O)(=O)c1ccc(OC)c(Nc2ncc(-c3ccccc3)o2)c1`, for which the inhibition worked out at 3.51%.
Same read-out and setting: with `CS(=O)(=O)CCNCc1coc(-c2ccc3ncnc(Nc4ccc(OCc5ccccc5)cc4)c3c2)c1` the figure was 80.3%; with `N#Cc1c(NC(=O)CN2CCOCC2)sc2c1CCCC2`, 0.55%.
On the same count and under the same terms, with `COc1cccc(-n2ncc3c(N/N=C/c4ccc(F)cc4)ncnc32)c1` the figure was 0.53%; with `O=C(O[C@H]1CN[C@H](C#Cc2cc3ncnc(Nc4ccc(Cc5ccccc5)cc4)c3s2)C1)N1CCOCC1`, 27.8%.
On the same count and under the same terms, then `COc1cc2c(cc1Nc1nc(Nc3ccsc3C(N)=O)c3cc[nH]c3n1)N(C(=O)CN(C)C)CCC2(C)C`, with 1.56%.
For the compound `CCc1nn2ncccc2c1-c1ccnc(NC2CC2)n1`, the inhibition turned out to be 2.78%.
`Cc1ccc(O)cc1Nc1ccnc2cc(-c3ccccn3)ccc12`: the inhibition is 57.7%.

For the next test the target is unchanged. To be noted: at 1 µM.
Regarding `CNC(=O)c1cccc(C#Cc2cncnc2Nc2ccc(OCc3cccc(F)c3)c(Cl)c2)c1`, the inhibition is 82.2%.
Turning to `Fc1ccc(-c2cc(-c3c[nH]nc3-c3ccccn3)ccn2)cc1`, the inhibition worked out at 1.67%.
Still for that read-out and setting: then `CN1CCC(n2cnc(-c3ccc(F)cc3)c2-c2ccnc(Nc3ccccc3)n2)CC1`, with 46.6%; and `CCn1c(-c2nonc2N)nc2c(C#CC(C)(C)O)ncc(OC3CCNCC3)c21`, with 3.18%; and `COc1cccc(-c2c[nH]c3c(N/N=C/c4ccncc4)ncnc23)c1`, with 41.9%.
As to `Cc1ccc2c(-c3ccnc(Nc4ccccc4)n3)c(-c3ccc(F)cc3)nn2n1`, the inhibition is 78.4%.
For the compound `COC(=O)Nc1nc2ccc(Oc3ccc(NC(=O)Nc4cccc(Cl)c4)cc3)cc2[nH]1`, the inhibition was determined as 7.64%.
Same read-out and setting: with `COc1ccc(-c2cc(-c3c[nH]nc3-c3ccccn3)ccn2)cc1` the figure was 6.06%; with `COc1cc(/C=N/Nc2ncnc3[nH]ncc23)ccc1O`, 8.71%.
With `[O-][S+]1CCN(Cc2ccc(-c3ccc4ncnc(Nc5ccc(OCc6cccc(F)c6)c(Cl)c5)c4c3)o2)CC1`, the inhibition is 83.5%.
Take `CCNC(=O)O[C@H]1CN[C@H](C#Cc2cc3ncnc(Nc4ccc(OCc5cccc(F)c5)c(Cl)c4)c3s2)C1`: the inhibition amounted to 98%.
On to `CC1=C(C(=O)Nc2cc(Cl)c3[nH]ncc3c2)C(c2ccc(C(F)(F)F)cc2)CC(=O)N1` (stereo not drawn), for which the inhibition stood at 5.03%.
Turning to `c1ccc(-c2nc3n(c2-c2ccc4c(c2)OCO4)CCC3)nc1`, the inhibition amounted to 0.21%.
In the case of `CCOc1ccc2c(-c3ccnc(Nc4cccc(C(F)(F)F)c4)n3)cnn2n1`, the inhibition is 1.97%.
For `CCN1CCC(CC(=O)Nc2n[nH]c3nnc(-c4cccc(F)c4F)cc23)CC1`, the inhibition was found to be 2.31%.
For `COc1ccc2[nH]c3c4[nH]c5ccc(OC)cc5c4c4c(c3c2c1)C(=O)NC4=O`, the inhibition came out at 23.3%.
As for `COc1ccc(-c2oc3ncnc(N)c3c2-c2ccc(NC(=O)Nc3cc(C(F)(F)F)ccc3F)cc2)cc1`, the inhibition is 2.22%.
For `Fc1cccc(COc2ccc(Nc3ncnc4sc(-c5ccco5)cc34)cc2Cl)c1`, the inhibition amounted to 81.9%.
Take `CN(C)CCOc1ccc(-c2nc(-c3ccncc3)c(-c3ccc4c(c3)CC/C4=N\O)[nH]2)cc1`: the inhibition is 2.4%.
Regarding `NC(=O)c1sc(-n2cnc3ccc(C(F)(F)F)cc32)cc1OCc1ccccc1Br`, the inhibition was -1.55%.
For `Nc1nc(-c2cccc(Cl)c2)c(-c2ccc3ncccc3n2)s1`, the inhibition turned out to be 6.93%.
The same measure, in the same setting: then `CCCN1CCC(c2ccc(Nc3nc(Nc4cc(F)ccc4C(N)=O)c4cc[nH]c4n3)c(OC)c2)CC1`, with 40.3%; and `CCn1cc(-c2ccnc3[nH]ccc23)c(-c2cccc(NC(=O)Nc3ccc(OCc4ccccc4)cc3)c2)n1`, with 2.86%; and `NS(=O)(=O)c1ccc(Nc2ncc(-c3ccccc3)o2)cc1`, with 1.18%.
With `CCCN(CCS(C)(=O)=O)Cc1ccc(-c2ccc3ncnc(Nc4ccc(OCc5cccc(F)c5)c(Cl)c4)c3c2)o1`, the inhibition amounted to 78.4%.
With `CCN(CC)S(=O)(=O)c1ccc(OC)c(Nc2ncc(-c3ccccc3)o2)c1`, the inhibition came out at 3.96%.
Still for that read-out and setting: with `CS(=O)(=O)CCNCc1coc(-c2ccc3ncnc(Nc4ccc(OCc5ccccc5)cc4)c3c2)c1` the figure was 92.2%.
With `N#Cc1c(NC(=O)CN2CCOCC2)sc2c1CCCC2`, the inhibition is -0.79%.
For the compound `COc1cccc(-n2ncc3c(N/N=C/c4ccc(F)cc4)ncnc32)c1`, the inhibition came out at 7.92%.
For the compound `O=C(O[C@H]1CN[C@H](C#Cc2cc3ncnc(Nc4ccc(Cc5ccccc5)cc4)c3s2)C1)N1CCOCC1`, the inhibition was determined as 69.9%.
With `COc1cc2c(cc1Nc1nc(Nc3ccsc3C(N)=O)c3cc[nH]c3n1)N(C(=O)CN(C)C)CCC2(C)C`, the inhibition is 9.19%.
On to `CCc1nn2ncccc2c1-c1ccnc(NC2CC2)n1`, for which the inhibition came out at 4.33%.
`Cc1ccc(O)cc1Nc1ccnc2cc(-c3ccccn3)ccc12`: the inhibition was 91.9%.
